Source: PubChem
p53 reactivation – mutant p53 re-activation in reporter cells | 320,000 compounds, 0.063% hits | Potency, µM (titrated, usually from 92.2 µM), without a hit: top-dose activity change, positive = activation, most hits filed as activators | H1299 p53-A138V BP100-luciferase reporter, luminescence, 24 h | AID 504706; note: potency is the fitted concentration of half-maximal effect; % of control where 0% means no effect; nearly all actives have a fitted effect of over 45% in size
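H1299 (p53-null), stable ts p53-A138V + BP100-Luc; 1000 cells/well, Opti-MEM/10% FBS; cpd 4 pt, 1:5; 24 h, 37 deg C, 5% CO2; detection reagent 10 min RT; luminescence.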
VP16 counter – inhibits Gal4-VP16 luciferase reporter, ROR gamma counter-screen; Drosophila S2 Gal4-VP16 UAS-luciferase, luminescence, 20 h; Potency, µM (titrated, usually from 53.6 µM), for inactives: at the highest dose activity, negative = inhibition, usual class: inhibitors; 310,000 compounds, 3.5% hits; AID 2546;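 note: Gal4-VP16 expression switched on by copper sulfate through the metallothionein promoter; potency is the fitted concentration of half-maximal effect; % is set by controls: 0 for no effect and ±100 for the full control effect; nearly all actives have a fitted effect of over 50% in size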
Giardia kill – kills Giardia lamblia. 340,000 compounds, 0.15% hits. activity change, % at 7.66 µM, hits read low. Giardia lamblia trophozoite viability. AID 540267; in the data active = activity change below about -80%; inconclusive = between about -30% and that limit;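 note: parasites exposed to compound for two days anaerobically before the ATP read; % is set by controls: 0 for no effect and ±100 for the full control effect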
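Media and compound were dispensed first, then trophozoites at 100 cells/well; plates sat 48 hrs at 37 deg C without oxygen before ATP luminescence reagent was added and read after 15-30 min at room temperature.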
RORgamma inh – blocks mouse ROR gamma transcriptional activity | 310,000 compounds, 5.4% hits | AID 2551 | Drosophila S2 Gal4-RORgamma UAS-luciferase reporter, 20 h | P51450 | Potency, µM (doses to about 53.6 µM), without a hit: at the top dose activity change, negative = inhibition, usual class: inhibitors; note: potency is the fitted concentration of half-maximal effect; % is set by controls: 0 for no effect and ±100 for the full control effect; nearly all actives have a fitted effect of over 60% in size
Target sequence (P51450 whole entry, looked up, the tested form may be a part): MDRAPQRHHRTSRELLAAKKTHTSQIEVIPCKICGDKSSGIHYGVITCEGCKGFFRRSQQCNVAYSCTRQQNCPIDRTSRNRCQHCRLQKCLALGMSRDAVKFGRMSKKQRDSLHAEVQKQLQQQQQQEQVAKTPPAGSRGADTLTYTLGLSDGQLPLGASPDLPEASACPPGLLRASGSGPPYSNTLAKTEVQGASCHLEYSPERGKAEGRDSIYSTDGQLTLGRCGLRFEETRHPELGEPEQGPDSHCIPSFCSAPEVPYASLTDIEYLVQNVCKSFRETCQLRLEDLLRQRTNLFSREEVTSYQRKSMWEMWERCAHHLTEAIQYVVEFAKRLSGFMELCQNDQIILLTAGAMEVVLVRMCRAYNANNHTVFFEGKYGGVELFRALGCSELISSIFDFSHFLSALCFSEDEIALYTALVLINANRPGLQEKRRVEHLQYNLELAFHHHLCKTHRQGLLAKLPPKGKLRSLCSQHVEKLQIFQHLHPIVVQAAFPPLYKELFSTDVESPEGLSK
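A Gal4/UAS one-hybrid system in insect cells: metallothionein-promoter Gal4–ROR gamma fusion plus Photinus luciferase reporter. Copper sulfate 700 uM final, 20 hr ambient incubation, luminescent detection after 10 min with reagent.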
BRCA1 expr act – increases BRCA1 expression | MCF7-BRCA1-FFLuc reporter, luminescence, 48 h; response scale: scaled: vehicle 0%, 10 µM genistein 100% | Potency, µM (titrated, usually from 46.1 µM), for the others: at the highest dose activation, actives largely listed as activators | 380,000 compounds, 1.1% hits; note: potency is the fitted concentration of half-maximal effect; nearly all actives have a fitted effect of over 80% in size
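MCF7 cells carrying a BRCA1-firefly luciferase reporter (2000 cells/well, phenol-red free MEM) were attached for 2 h at 37 °C, then given compounds for 48 h. Luminescence was read 15 min after luciferase reagent; activity normalized to genistein (10 microM) and DMSO.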
ELG1 DNA repair – ELG1-dependent DNA repair inhibition | HEK293T ELG1-luciferase reporter, luminescence, 16 h; DNA damage induced by 5-fluorouridine | Potency, µM (doses to about 46.1 µM), for inactives: at the highest dose activity change, negative = inhibition, usual class: inhibitors | 330,000 compounds, 2.3% hits | AID 504467; note: potency is the fitted concentration of half-maximal effect; % is set by controls: 0 for no effect and ±100 for the full control effect; nearly all actives have a fitted effect of over 55% in size
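Overnight (16 hr) co-exposure of 2,000 cells/well to 5-fluorouridine and compound at 37 °C preceded detection. Luciferase was quantified via ONE-Glo luminescence; loss of signal denotes inhibition.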
* hit, by the source's call; ? = inconclusive; · = no result shown; [ ] = another dose, or the depositor's remark. Only some compounds are listed: those with a hit (about 7.6% of all), similar ones and a draw of the others. Unless noted, calls come from the whole dose curve; as a rule, active = well fitted curve in the direction sought with a large enough effect; inconclusive = small, poorly fitted or top-dose-only effect, or another doubt; inactive = no such curve, though single readings can be large; an effect the other way counts as inactive or inconclusive.

SMILES | p53 reactivation | VP16 counter | Giardia kill | RORgamma inh | BRCA1 expr act | ELG1 DNA repair
CCC(C)c1ccccc1NC(=O)c1cc2cccc([N+](=O)[O-])c2[nH]1 (configuration not stated) | 23.1% | 20.3% | 14.5 | 13.7% | -49.6% | 20.6µM*
Cc1cccc(N2CCN(C(=O)c3ccc(Cl)c(S(=O)(=O)NCc4ccco4)c3)CC2)c1C | 4.3% | 7.2% | -22.6 | ? | -71.0% | 18.4µM*
CCCCCc1cc(O)c2c(C)cc(=O)oc2c1 | -7.7% | 11.2µM* | -8.0 | 3.16µM* | -93.3% | 24.8%
CC1CC(C)(C)NC(=S)N1CCC(=O)N1CCc2ccccc2C1 (configuration not stated) | -8.1% | ? | -1.5 | 15.8µM* | 1.8% | -7.4%
Nc1ccccc1C#Cc1ccc([N+](=O)[O-])cc1 | · | · | -5.6 | · | ? | ·
Cc1noc(C)c1CSCC(=O)N(C)CC(=O)Nc1ccccc1Br | 4.9% | · | -3.5 | · | -2.2% | -6.0%
CCc1ccccc1NC(=O)CCNC(=O)Cn1ccc2ccccc2c1=O | -0.5% | -14.7% | 0.5 | ? | -8.7% | -1.2%
O=C(C[n+]1cc(-c2ccccc2)n2c1CCCCC2)c1ccc(Cl)cc1 | 3.1% | ? | -17.9 | 27.8% | -19.4% | 5.1%
Cc1ccc(NC(=O)CSc2nc3[nH]ncc3c(=O)[nH]2)cc1Cl | -0.3% | · | 3.7 | · | -4.5% | ?
COC(=O)c1ccc(S(=O)(=O)N2CCN(CCO)CC2)n1C | -3.4% | -13.0% | 1.2 | 1.9% | 38.7% | 4.9%
Cc1nc2ccc(NC(=O)c3cccc(S(=O)(=O)N(C)c4ccccc4)c3)cc2s1 | -6.6% | -28.7% | 12.6 | ? | -81.9% | 18.4µM*
O=C(COC(=O)c1cccc(Br)c1)NCCNC(=O)COC(=O)c1cccc(Br)c1 | 0.4% | 1.5% | 17.8 | 1.6% | 0.0% | 6.51µM*
COc1ccc(OC(=O)c2cnc3n(c2=O)CCS3)cc1 | 2.8% | -10.0% | 9.7 | 14.4% | -2.2% | ?
O=C(NN=C(Cc1ccccc1)Cc1ccccc1)c1ccncc1 | -4.8% | -19.2% | 3.2 | -48.2% | -10.2% | -26.2%
Cc1ccn2c(CNCc3cnn(C)c3)c(C(=O)N3CCCCCC3)nc2c1 | -1.2% | -2.4% | -11.0 | -14.7% | -1.9% | -1.2%
O=C(CSC1=NS(=O)(=O)c2ccccc21)Nc1ccccc1 | -3.1% | 20µM* | 7.2 | ? | -1.8% | 2.9%
N#C/C(=C/c1ccc(-c2ccc(C(=O)O)c(Cl)c2)o1)C(=O)NCC1CCCO1 (configuration not stated) | 13.3% | 0.6% | -3.5 | 29.6% | 27.4% | 11.7%
CC(=O)N1N=C(c2ccc(C)cc2)OC1c1ccc(C)cc1 (configuration not stated) | 15.4% | -8.1% | -7.5 | -18.1% | 43.8% | ?
Nc1ccc(C(=O)OCc2nc3c(ccc4ccccc43)[nH]2)cc1 | ? | 18.4% | -8.1 | ? | 7.08µM* | ?
O=C1c2ccccc2-c2nnc(-c3ccc(F)cc3)cc21 | 14.8% | -6.5% | ? | 2.9% | 66.6% | ?
Cc1ccc(NC(=O)COC(=O)c2ccc[n+]([O-])c2)c(Br)c1 | 0.9% | · | -7.4 | · | 12.2% | 0.0%
Cc1cc(Cl)cc2c1NC(=O)[C@]21[C@@H]2C(=O)N(Cc3ccccc3)C(=O)[C@@H]2[C@@H]2CCCN21 | -12.5% | -15.8% | 4.8 | -9.6% | -37.0% | ?
Cc1ncc([N+](=O)[O-])n1CCOC(=O)c1ccccc1 | 8.4% | -5.1% | -99.8* | -21.9% | -5.1% | ?
CCOc1cc(/C=N/NC(=O)Nc2ccccc2)ccc1O | 11.0% | -18.9% | ? | 31.3% | 11.2µM* | ?
Cc1ccc(-n2c(SCc3ccc([N+](=O)[O-])cc3)nc3ccccc3c2=O)cc1 | -4.2% | -4.3% | -10.7 | 33.9% | -2.7% | -26.0%
SMILES | p53 reactivation | VP16 counter | Giardia kill | RORgamma inh | BRCA1 expr act | ELG1 DNA repair
COc1ccc(-n2ncc3c(NCc4ccc5c(c4)OCO5)ncnc32)cc1 | ? | · | -4.7 | 15.4%[0.365 µM] | 80.4% | ?
O=C1c2ccccc2C(=O)N1CCCCSc1nnc2c(Cl)cc(Cl)cn12 | -3.4% | 0.2% | -9.2 | 18.6% | 1.3% | 1.4%
CCCCn1c(N)c(N(CCOC)C(=O)CN2C(=O)NC3(CC(C)CC(C)(C)C3)C2=O)c(=O)[nH]c1=O (configuration not stated) | · | · | 11.1 | · | 15.9% | ·
N#Cc1c(NC(=O)CSc2nc(N)cc(=O)[nH]2)sc2c1CCCCCC2 | 2.9% | ? | -11.5 | -4.2% | -66.2% | ?
COCC(=O)N(C)[C@H]1C[C@H]2c3cc(-c4ccccc4)ccc3CCN2C(=O)[C@H]1[C@H](C)O | · | · | -16.4 | · | -12.0% | ·
CSc1cccc(NC(=S)NN(C)C)c1 | 3.3% | 10µM* | 6.1 | 3.16µM* | 68.1% | 17.2%
Cc1c(Cl)cccc1NC(=S)NCCc1ccccn1 | -8.7% | 8.91µM* | 1.7 | 2.51µM* | 3.9% | -23.1%
CCOC(=O)c1c(-c2ccc(C)cc2)cn2ccccc12 | -2.5% | ? | -13.5 | 0.6% | 1.6% | 19.2%
CC(=O)N1CCN(C(=O)c2ccc(NS(=O)(=O)c3ccc4c(c3)OCCO4)cc2)CC1 | 2.4% | · | -14.6 | · | 0.1% | -3.7%
CCOC(=O)c1cccc(C(=O)Nc2nc3ccc(OC)cc3s2)n1 | 14.4% | ? | ? | 11.2µM* | ? | ?
CCc1ccc(/C=N/NC(=O)c2cc(-c3ccncc3)nc3ccccc23)s1 | 8.0% | 5.62µM* | 5.1 | 2µM* | -74.8% | ?
O=C1CSCC(=O)N1c1ccccc1 | -3.6% | 1.0% | -25.4 | 13.9% | 12.4% | 10.6%
c1ccc(-c2ccc(OCCOCCn3cncn3)cc2)cc1 | ? | 10.8% | -5.0 | 27.6% | 7.08µM* | ?
CCOC(=O)C(=N/O)/C(C)=N/NC(=O)C(=O)Nc1ccc(Cl)cc1 | 1.5% | 20µM* | -12.7 | -44.0% | -18.0% | ?
CN(C(=S)NC1CCCCC1)C1(c2ccccc2Cl)CCCCC1=O (configuration not stated) | 12.6% | ? | -19.0 | 12.6µM* | -10.6% | 20.6%
CCOC(=O)C1CCN(c2cc3c(cc2NC(=O)c2ccccc2F)n(C)c(=O)n3C)CC1 | 7.3% | 5.9% | -17.3 | -16.2% | -8.1% | ?
CC(=O)c1ccccc1NC(=O)CCNC(=O)c1ccco1 | 24.1% | 10.1% | -12.5 | 1.8% | 34.2% | ?
Cc1n[nH]c(=O)c2c(NC(=O)CSc3nnc(-c4ccncc4)n3C)oc(C)c12 | -1.8% | -1.6% | -21.8 | -33.8% | -23.2% | -4.1%
CC(=O)c1ccc(NC(=O)CSc2nc(Nc3ccccc3)nc(N3CCOCC3)n2)cc1 | 3.8% | -10.8% | 11.5 | 14.5% | -29.5% | 5.8µM*
CCCCOC(=O)c1ccc(NC(=S)NC(=O)c2c(Cl)cnn2C)cc1 | -4.2% | ? | 1.2 | 14.1µM* | 0.0% | 1.6%
